Test [1] is described as follows: Cytometric Cell-Based qHTS for Inhibitors of the mTORC1 Signaling Pathway in MEF (Tsc2-/-, p53-/-) Cells (AID 2660).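 Note: percent of cells above a phospho-rpS6 to PI ratio cutoff in each well.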 The essentials: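 Cells are plated, treated with compound for 24 hrs at 37 degree Celsius, then fixed, blocked and immunostained for phospho-rpS6 Ser235/236. Propidium iodide counterstain follows. Per-well % positive cells is derived from the PI-normalized phospho-S6 signal.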
(qHTS replaces the single test concentration by a dilution series.)

A short description of test [2]: High Content Imaging Cell-Based qHTS for Inhibitors of the mTORC1 Signaling Pathway in MEF (Tsc2-/-, p53-/-) Cells (AID 2666).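 Note: percent of cells scored positive for phospho-rpS6 Ser235/236 immunostaining by imaging.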 Conditions: at 38.3 µM (top of the series). The essentials:
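Phospho-rpS6 (Ser235/236) immunofluorescence, normalized and scored as % positive cells using rapamycin and DMSO controls, was read in empty-vector Tsc2-/-, p53-/- MEFs after 24 h compound exposure at 37 C; propidium iodide counted cells.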

In test [3] the target is Ubiquitin carboxyl-terminal hydrolase 2 (Homo sapiens) (UniProt O75604). Put plainly: qHTS Validation Assay for Inhibitors of Ubiquitin-specific Protease USP2a Using CHOP2 as the Reporter (AID 463106). An outline of the steps:
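USP2 core (10 nM final) was preincubated with compound 30 min at RT in pH 8.0 Tris/CaCl2/beta-ME/CHAPS buffer. Ub-CHOP2 and reporter substrate (25 nM final each) were then added, with fluorescence (Ex 485/Em 531) read after 60 min. Data were normalized to NEM full inhibition and fitted to concentration-response curves.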

The target of test [4] is DNA polymerase III PolC-type (Bacillus subtilis (strain 168)) (UniProt P13267). Put plainly: qHTS Validation Assay for the Inhibitors of DNA Replication in Gram-Positive Bacteria (AID 485295). Note: potency is the fitted concentration of half-maximal effect. An outline of the steps:
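Inhibition of DNA synthesis by the reconstituted PolC holoenzyme, monitored through PicoGreen staining of dsDNA formed from ssM13Gori, dNTPs and NTPs, with compound preincubation and room-temperature reaction.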

Test [5] has as its target Tumor susceptibility gene 101 protein (Homo sapiens) (UniProt Q99816). The test can be described thus: qHTS Validation Assay for Iinhibitors of HIV-1 Budding by Blocking the Interaction of PTAP/TSG101 (AID 485342; calls by dose curve). An outline of the steps:
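Compound wells held the Tsg101 binding domain (10 uM) and a FITC-conjugated PTAP peptide (50 nM) in buffer at pH 7.5 containing 0.15 M NaCl and 0.01% Tween 20; polarization was recorded after 20 min, r.t.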

For test [6], the target named is Beta-2 adrenergic receptor (Homo sapiens) (UniProt P07550). Put plainly: qHTS validation assay of beta-arrestin-biased ligands of beta2-adrenergic receptor (AID 485366). The essentials: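 Values derive from curve-fitted %Activity of a luminescent beta-arrestin recruitment reporter; compounds tested up to 46 microM on Tango cells for 18 hr at 37 degrees C, 5% CO2.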

Test [7] concerns the target ATP-dependent 6-phosphofructokinase (Trypanosoma brucei brucei) (UniProt O15648). The test can be described thus: qHTS Validation Assay to Find Inhibitors of T. brucei phosphofructokinase (AID 485368). Note: potency is the fitted concentration of half-maximal effect. The essentials:
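Enzyme reaction in triethanolamine buffer pH 8.0 with 5 mM MgCl2, 0.01% Tween20 and 0.1% BSA; PFK 1.25 nM, F6P 0.5 mM, ATP 0.1 mM, 45 min RT. ADP quantified by ADP-Glo.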

Test [8] in a line: qHTS for differential inhibitors of proliferation of Plasmodium falciparum line D10 (AID 1877).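 Note: parasites grown with compound for 72 h before DNA staining.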 Note: potency is the fitted concentration of half-maximal effect.
Test [9] can be described thus: qHTS for differential inhibitors of proliferation of Plasmodium falciparum line Dd2 (AID 1882).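 Note: compound exposure of 72 h on infected erythrocytes; nearly all actives have a fitted effect of over 65% in size.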 Conditions: Potency: Plasmodium falciparum Dd2 proliferation inhibition. The essentials: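 SYBR Green I DNA fluorescence read-out, ex 485/em 535 nm. Signals were normalized to 0.29 uM artemisinin and DMSO wells, then corrected using vehicle-only plates flanking each stack. Parasite growth ran 72 h in erythrocytes before lysis.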

Test [10] can be described thus: qHTS for differential inhibitors of proliferation of Plasmodium falciparum line W2 (AID 1883).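 Note: parasites grown with compound for 72 h before lysis and staining.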 Note: potency is the fitted concentration of half-maximal effect. Conditions: Potency: Plasmodium falciparum W2 proliferation inhibition.
Test [11] in a line: qHTS for differential inhibitors of proliferation of Plasmodium falciparum line HB3 (AID 1886).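 Note: parasites grown with compound for 72 h before SYBR Green readout.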 Note: potency is the fitted concentration of half-maximal effect. The settings on record: Potency: Plasmodium falciparum HB3 proliferation inhibition.
Test [12] concerns the target ATP-dependent DNA helicase Q1 (Homo sapiens) (UniProt P46063). The test can be described thus: qHTS Validation Assay for Inhibitors of RecQ-Like Dna Helicase 1 (RECQ1) (AID 2353). The essentials:
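50 nM RECQ1T1 preincubated 15 min with compound in Tris pH 8.0 buffer with MgCl2, DTT, Tween-20 and 2.5 ug/ml poly(dI-dC); started with 200 nM TAMRA/BHQ-2 forked duplex and 2 mM ATP. Unwinding read as fluorescence (525/598 nm), two reads 2 h apart.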

Test [13] is described as follows: High Content Imaging Cell-Based qHTS for Inhibitors of the mTORC1 Signaling Pathway in MEF Cells (AID 2667).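 Note: Tsc2-/- p53-/- MEFs stably re-expressing wild-type Tsc2 exposed 24 h.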 The essentials:
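WT MEFs (Tsc2-/-, p53-/- re-expressing Tsc2), in DMEM + 10% FBS, were treated with compound for 24 h at 37 C. Cells were then fixed and stained for phospho-rpS6 Ser235/236 with propidium iodide as cell count. Values are % positive cells, with thresholds set against rapamycin-treated cells.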

A short description of test [14]: Cytometry Cell-Based qHTS for Inhibitors of the mTORC1 Signaling Pathway in MEF cells (AID 2668).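 Note: Tsc2-/- p53-/- mouse embryonic fibroblasts stably re-expressing wild-type Tsc2; percent cells positive for phospho-rpS6 Ser235/236 relative to propidium iodide stain.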 The essentials:
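In MEFs grown in DMEM + 10% FBS, a 24 hrs compound exposure preceded imaging of phospho-rpS6 Ser235/236 by laser-scanning cytometry.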

Test [15] can be described thus: Validation screen for small molecules that induce DNA re-replication in MCF 10A normal breast cells (AID 463097). Note: nearly all actives have a fitted effect of over 60% in size. An outline of the steps:
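Following 48 hr compound incubation (37 C, 5% CO2), MCF 10A cells receive Hoechst for 40 min at 37 C. Nuclei are then scanned (excitation 405 nm, emission 500-530 nm) for total fluorescence intensity.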

Test [16] in a line: qHTS Validation Assay to Find Inhibitors of Chronic Active B-Cell Receptor Signaling (AID 485345; active = well fitted curve in the direction sought with a large enough effect in the main read-out, with a control signal flat, not every such curve was filed as active). An outline of the steps:
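TMD8 ABC-DLBCL cells stably carrying doxycycline-inducible IkappaBalpha–green luciferase fusion plus unfused red luciferase; compounds 46 uM to 3 nM, 4 h at 37C with doxycycline. Corrected green/red luminescence ratio normalized to 10 uM MG-132 and basal cell wells; curves fitted.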

The nature of test [17]: Quantitative high throughput screen for delayed death inhibitors of the malarial parasite plastid, 96 hour incubation (AID 488745). Note: nearly all actives have a fitted effect of over 70% in size. Note: potency is the fitted concentration of half-maximal effect. An outline of the steps:
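P. falciparum carrying an integrated firefly luciferase reporter, grown in erythrocytes (2% hematocrit, 0.1% parasitemia final) in RPMI 1640/0.5% Albumax, was exposed to compound for 96 h (two generations) at 37 C, 5% CO2. Luminescence decrease indicated growth inhibition.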

The nature of test [18]: Quantitative high throughput screen for delayed death inhibitors of the malarial parasite plastid, 48 hour incubation (AID 488752). Note: nearly all actives have a fitted effect of over 65% in size. Note: potency is the fitted concentration of half-maximal effect. The essentials:
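Erythrocytes infected with P. falciparum carrying an integrated firefly luciferase reporter (2% hematocrit, 0.1% parasitemia final) were exposed to compounds in RPMI 1640/0.5% Albumax for 48 h at 37 C, 5% CO2. Growth inhibition was scored as reduced luminescence.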

Test [19] can be described thus: qHTS Assay for Identification of Small Molecule Inducers of Hypoxia Response (AID 2120; active = well fitted curve in the direction sought with a large enough effect in the signal ratio, with a control signal flat, not every such curve was filed as active; the % refers to the signal ratio). An outline of the steps:
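HRE-beta-lactamase reporter in CellSensor HRE-bla ME-180 cells, 2500 cells/well in Opti-MEM with 0.5% dialyzed FBS; compounds tested as titration series, 17 h at 37 degrees C. CCF4 substrate 2.5 h at room temperature; AC50 from 460/530 nm ratio.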

The target in test [20] is RecQ-like DNA helicase BLM (Homo sapiens) (UniProt P54132). The test can be described thus: qHTS Validation Assay for Inhibitors of Bloom's syndrome helicase (BLM) (AID 2364). The essentials:
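50 nM BLM preincubated 15 min at room temperature with compound in pH 8.0 Tris buffer containing 2.5 ug/ml poly(dI-dC); started with 200 nM TAMRA/BHQ-2 forked duplex and 2 mM ATP (final). Unwinding read as TAMRA fluorescence increase, two reads 2 h apart.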

Records with an inconclusive call do not appear. Activity calls are given as the source filed them. Unless noted, calls come from the whole dose curve; as a rule, active = well fitted curve in the direction sought with a large enough effect; inconclusive = small, poorly fitted or top-dose-only effect, or another doubt; inactive = no such curve, though single readings can be large; an effect the other way counts as inactive or inconclusive.

ATP-dependent 6-phosphofructokinase (Trypanosoma brucei brucei), sequence (O15648 whole entry, looked up): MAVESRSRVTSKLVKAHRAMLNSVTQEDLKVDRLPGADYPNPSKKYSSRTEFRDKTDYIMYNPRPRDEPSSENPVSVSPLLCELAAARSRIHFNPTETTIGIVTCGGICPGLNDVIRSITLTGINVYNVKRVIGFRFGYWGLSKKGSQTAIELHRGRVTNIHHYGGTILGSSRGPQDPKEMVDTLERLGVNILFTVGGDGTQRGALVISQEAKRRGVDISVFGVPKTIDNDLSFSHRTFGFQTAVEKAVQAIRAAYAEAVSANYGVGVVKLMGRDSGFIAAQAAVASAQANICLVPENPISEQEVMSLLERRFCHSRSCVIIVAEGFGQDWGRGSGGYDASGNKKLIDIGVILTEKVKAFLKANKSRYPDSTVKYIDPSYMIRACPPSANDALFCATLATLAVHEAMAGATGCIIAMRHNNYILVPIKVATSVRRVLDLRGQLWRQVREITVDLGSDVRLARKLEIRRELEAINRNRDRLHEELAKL
Tumor susceptibility gene 101 protein (Homo sapiens), sequence (Q99816 whole entry, looked up, the tested form may be a part): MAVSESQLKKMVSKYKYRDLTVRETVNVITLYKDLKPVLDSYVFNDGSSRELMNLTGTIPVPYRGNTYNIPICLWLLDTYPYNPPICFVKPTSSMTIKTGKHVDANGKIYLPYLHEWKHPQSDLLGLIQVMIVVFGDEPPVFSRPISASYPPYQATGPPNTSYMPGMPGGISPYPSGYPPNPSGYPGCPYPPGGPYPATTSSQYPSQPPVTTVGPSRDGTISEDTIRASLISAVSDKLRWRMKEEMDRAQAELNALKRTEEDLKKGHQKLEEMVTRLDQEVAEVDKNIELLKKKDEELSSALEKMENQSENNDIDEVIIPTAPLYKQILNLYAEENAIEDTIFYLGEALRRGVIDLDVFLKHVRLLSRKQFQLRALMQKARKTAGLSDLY
Beta-2 adrenergic receptor (Homo sapiens), sequence (P07550 whole entry, looked up): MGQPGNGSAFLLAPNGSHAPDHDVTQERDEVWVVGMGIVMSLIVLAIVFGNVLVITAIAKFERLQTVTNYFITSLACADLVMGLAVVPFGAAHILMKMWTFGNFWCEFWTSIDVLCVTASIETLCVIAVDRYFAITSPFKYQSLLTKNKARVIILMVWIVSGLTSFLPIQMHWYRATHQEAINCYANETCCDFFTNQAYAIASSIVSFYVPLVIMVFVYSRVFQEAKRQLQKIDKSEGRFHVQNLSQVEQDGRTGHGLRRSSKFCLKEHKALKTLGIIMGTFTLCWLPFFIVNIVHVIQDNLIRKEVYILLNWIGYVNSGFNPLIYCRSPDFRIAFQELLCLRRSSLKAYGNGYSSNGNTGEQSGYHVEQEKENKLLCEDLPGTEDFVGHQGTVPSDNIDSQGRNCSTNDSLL
DNA polymerase III PolC-type (Bacillus subtilis (strain 168)), sequence (P13267 whole entry, looked up): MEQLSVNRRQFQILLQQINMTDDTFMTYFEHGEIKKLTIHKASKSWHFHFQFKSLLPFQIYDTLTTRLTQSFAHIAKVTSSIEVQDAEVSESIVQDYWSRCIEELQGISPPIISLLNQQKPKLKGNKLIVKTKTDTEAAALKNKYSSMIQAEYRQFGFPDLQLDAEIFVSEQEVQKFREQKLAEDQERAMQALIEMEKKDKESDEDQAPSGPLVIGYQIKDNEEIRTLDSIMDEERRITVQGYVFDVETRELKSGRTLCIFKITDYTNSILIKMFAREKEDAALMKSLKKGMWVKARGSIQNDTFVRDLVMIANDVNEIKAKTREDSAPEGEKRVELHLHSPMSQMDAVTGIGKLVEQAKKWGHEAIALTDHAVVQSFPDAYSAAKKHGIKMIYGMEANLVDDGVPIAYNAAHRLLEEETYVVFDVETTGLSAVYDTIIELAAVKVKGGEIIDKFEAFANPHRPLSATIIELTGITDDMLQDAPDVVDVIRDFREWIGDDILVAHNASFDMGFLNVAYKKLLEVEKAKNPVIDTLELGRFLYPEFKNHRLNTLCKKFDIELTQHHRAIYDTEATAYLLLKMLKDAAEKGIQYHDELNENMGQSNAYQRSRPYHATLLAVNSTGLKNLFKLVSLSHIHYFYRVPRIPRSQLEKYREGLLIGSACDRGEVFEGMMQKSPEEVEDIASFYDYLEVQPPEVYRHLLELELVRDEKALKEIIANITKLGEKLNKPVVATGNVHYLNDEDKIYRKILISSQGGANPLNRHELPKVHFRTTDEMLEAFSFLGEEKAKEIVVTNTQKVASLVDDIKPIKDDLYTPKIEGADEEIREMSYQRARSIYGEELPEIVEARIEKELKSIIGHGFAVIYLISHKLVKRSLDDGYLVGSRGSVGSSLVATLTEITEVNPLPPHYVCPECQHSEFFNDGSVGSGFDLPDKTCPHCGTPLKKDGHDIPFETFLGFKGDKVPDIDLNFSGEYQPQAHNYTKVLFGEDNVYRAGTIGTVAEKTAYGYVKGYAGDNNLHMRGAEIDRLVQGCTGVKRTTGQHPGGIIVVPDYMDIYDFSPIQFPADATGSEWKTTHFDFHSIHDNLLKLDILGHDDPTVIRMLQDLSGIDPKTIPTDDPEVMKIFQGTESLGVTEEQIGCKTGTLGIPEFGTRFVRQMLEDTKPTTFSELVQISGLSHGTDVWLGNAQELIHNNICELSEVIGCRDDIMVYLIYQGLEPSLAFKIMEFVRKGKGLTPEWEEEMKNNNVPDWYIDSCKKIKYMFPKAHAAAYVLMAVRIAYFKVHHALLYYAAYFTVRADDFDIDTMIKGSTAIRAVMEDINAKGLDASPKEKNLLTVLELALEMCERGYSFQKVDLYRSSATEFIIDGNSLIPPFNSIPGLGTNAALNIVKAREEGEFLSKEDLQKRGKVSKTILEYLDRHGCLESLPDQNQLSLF
Ubiquitin carboxyl-terminal hydrolase 2 (Homo sapiens), sequence (O75604 whole entry, looked up): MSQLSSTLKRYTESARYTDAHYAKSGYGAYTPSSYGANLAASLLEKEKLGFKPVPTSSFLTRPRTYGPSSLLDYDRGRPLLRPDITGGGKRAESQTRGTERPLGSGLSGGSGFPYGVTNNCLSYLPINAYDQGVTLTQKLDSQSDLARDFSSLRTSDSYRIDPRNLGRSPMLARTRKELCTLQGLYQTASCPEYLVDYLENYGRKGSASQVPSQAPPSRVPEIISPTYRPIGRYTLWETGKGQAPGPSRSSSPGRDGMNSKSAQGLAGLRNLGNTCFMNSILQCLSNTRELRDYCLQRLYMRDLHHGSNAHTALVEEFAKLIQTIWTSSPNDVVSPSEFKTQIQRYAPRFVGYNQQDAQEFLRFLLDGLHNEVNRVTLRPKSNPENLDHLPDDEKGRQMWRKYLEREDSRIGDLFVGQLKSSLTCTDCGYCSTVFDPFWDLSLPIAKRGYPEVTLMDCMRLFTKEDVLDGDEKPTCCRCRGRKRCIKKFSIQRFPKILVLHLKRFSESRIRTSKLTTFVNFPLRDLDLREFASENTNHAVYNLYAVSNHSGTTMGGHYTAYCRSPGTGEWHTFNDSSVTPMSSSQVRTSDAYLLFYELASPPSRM
ATP-dependent DNA helicase Q1 (Homo sapiens), sequence (P46063 whole entry, looked up): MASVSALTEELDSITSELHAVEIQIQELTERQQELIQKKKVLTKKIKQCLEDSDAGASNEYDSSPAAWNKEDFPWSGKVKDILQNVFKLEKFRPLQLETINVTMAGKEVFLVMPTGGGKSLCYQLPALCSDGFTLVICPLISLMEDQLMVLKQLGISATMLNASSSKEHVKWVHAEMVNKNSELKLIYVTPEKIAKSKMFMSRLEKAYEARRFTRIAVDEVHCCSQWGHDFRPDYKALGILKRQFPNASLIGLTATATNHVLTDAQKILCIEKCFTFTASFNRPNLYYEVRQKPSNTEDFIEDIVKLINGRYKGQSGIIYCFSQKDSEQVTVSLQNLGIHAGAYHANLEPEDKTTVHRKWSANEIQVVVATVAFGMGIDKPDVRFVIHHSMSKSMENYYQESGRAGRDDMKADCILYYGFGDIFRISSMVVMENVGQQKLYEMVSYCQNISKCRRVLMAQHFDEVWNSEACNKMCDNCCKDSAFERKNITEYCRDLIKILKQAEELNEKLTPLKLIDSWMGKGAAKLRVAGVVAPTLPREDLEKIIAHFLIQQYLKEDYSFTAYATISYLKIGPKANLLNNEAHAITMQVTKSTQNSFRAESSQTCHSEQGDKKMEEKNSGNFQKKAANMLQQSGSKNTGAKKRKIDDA

`CC[C@H](C)C(=O)O[C@H]1CCC=C2C=C[C@H](C)[C@H](CC[C@@H]3C[C@@H](O)CC(=O)O3)[C@H]21`: the result in [1], in [2], in test [3], in test [5] and in [6] was inactive. The Potency result in test [4] and in [7] was “inactive” each time.
As to `CCCn1c(=O)[nH]c(=O)c2[nH]cnc21`, the Potency entry in test [8], in test [9], in [10], in [11], in test [13] and in test [14] was “inactive” each time. Besides, the Potency result in test [4], in [17] and in [18] was “inactive” each time. Moreover, the compound was called inactive in test [12], in test [1], in test [2], in [15], in [3] and in [5]. Moreover, the compound was classed as inactive in [16] and in [6].
On to `Nc1ccc(C(=O)O)cc1`, for which the compound was classed as inactive in test [19].
Regarding `Oc1ccc(O)cc1`, the Potency in [10] is 12.6 µM (active); in test [11], 12.6 µM (active); in test [4] it was 5.32 µM (active); in [7], 10.7 µM (active); in [17], 10.4 µM (active); in test [18], 8.28 µM (active). The call in test [12], in test [3], in test [5], in test [16] and in [6] was inactive. Moreover, the Potency result in test [13] is “inactive”.
Turning to `CC(=O)Oc1ccc(C(c2ccc(OC(C)=O)cc2)c2ccccn2)cc1`, in test [19], the compound was called inactive.
Turning to `CC(=O)O[C@H]1C[C@@H]2CC[C@@H]3[C@H](CC[C@@]4(C)[C@H]3C[C@H]([N+]3(C)CCCCC3)[C@@H]4OC(C)=O)[C@@]2(C)C[C@@H]1[N+]1(C)CCCCC1`, the compound was called inactive in [2], in [3], in test [5], in test [16] and in test [6]. Also, the Potency entry in test [13], in test [14], in test [4] and in test [7] was “inactive” each time.
Regarding `C=CCc1ccc(O)c(OC)c1`, in test [19], the outcome was inactive.
In the case of `COC1=CC(=O)C[C@@H](C)[C@]12Oc1c(Cl)c(OC)cc(OC)c1C2=O`, the result in test [19] was inactive.
Consider `CC(CCc1ccccc1)NCC(O)c1ccc(O)c(C(N)=O)c1` (stereo not given), for which the Potency was 12.6 µM (active) in test [8], 8.91 µM (active) in test [10], 12.6 µM (active) in test [11] and 13.1 µM (active) in test [18]. Further, the outcome in test [12], in [20], in [1], in test [2], in test [15] and in test [3] was inactive. For the same compound, the compound was called inactive in test [5] and in test [16]. Further, the Potency entry in test [13], in [14], in test [4] and in test [7] was “inactive” each time.
As to `C[N+]1(CCCCC[N+]2(C)CCCC2)CCCC1`, the Potency entry in [8], in test [9], in test [10], in test [11], in [13] and in [14] was “inactive” throughout. Besides, the Potency entry in [4], in test [7] and in [18] was “inactive” throughout. The result in test [12], in test [1], in [2], in test [15], in [3] and in test [5] was inactive. Besides, the compound was classed as inactive in test [16] and in [6].
Take `CN=C(NC#N)Nc1ccc(C2=NNC(=O)CC2C)cc1` (stereo not given): the Potency entry in test [8], in test [9], in test [10], in test [11], in test [17] and in test [18] was “inactive” throughout. Further, the compound was called inactive in [12] and in test [15].

Source of the values: PubChem BioAssay (NCATS).
